Test results from paper PMC7862700, “An all-to-all approach to the identification of sequence-specific readers for epigenetic DNA modifications on cytosine”.

Key:
Assay in all cases: DAPPL (digital affinity profiling via proximity ligation, sequencing); 10 mM Tris-HCl pH 7.5, 50 mM NaCl, 1 mM DTT, 4% glycerol, room temperature, 30 min; GST-TFs on glutathione beads, 16-mer random dsDNA library, 0.1% formaldehyde crosslink after washing; high values mean tight binding
FEV = target: T1, FEV (Homo sapiens, UniProt Q99581 1-238); conditions: protein: recombinant; tags: N-terminal GST; dsDNA, one strand shown
T1 sequence: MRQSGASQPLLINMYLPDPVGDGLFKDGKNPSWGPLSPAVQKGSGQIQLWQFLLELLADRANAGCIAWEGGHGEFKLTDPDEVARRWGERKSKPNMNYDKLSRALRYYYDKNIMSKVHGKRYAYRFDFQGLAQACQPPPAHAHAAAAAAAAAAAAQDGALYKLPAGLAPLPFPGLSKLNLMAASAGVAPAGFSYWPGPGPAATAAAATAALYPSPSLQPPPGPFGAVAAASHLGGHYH
Summary of the method: (§1)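 After expression in yeast as GST fusions, human transcription factors were bound to glutathione beads, DNA-barcoded and mixed with a tag-only sample. The pools were incubated with 200 nmole of a 16-mer random double-stranded DNA library in Tris/NaCl/DTT/glycerol buffer (30 min, room temperature), washed and crosslinked with 0.1% formaldehyde. Proximity ligation with BsaI/T4 ligase ran for 1 h at 37 °C, before PCR amplification and sequencing on an Illumina NextSeq500. Binding signal is a hexamer's read frequency for a factor divided by its frequency for the tag-only sample.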

ETV5 = ETV5 (Homo sapiens, UniProt P41161 1-510); conditions: protein: recombinant; tags: N-terminal GST; dsDNA, one strand shown
Sequence of ETV5 (P41161 whole entry): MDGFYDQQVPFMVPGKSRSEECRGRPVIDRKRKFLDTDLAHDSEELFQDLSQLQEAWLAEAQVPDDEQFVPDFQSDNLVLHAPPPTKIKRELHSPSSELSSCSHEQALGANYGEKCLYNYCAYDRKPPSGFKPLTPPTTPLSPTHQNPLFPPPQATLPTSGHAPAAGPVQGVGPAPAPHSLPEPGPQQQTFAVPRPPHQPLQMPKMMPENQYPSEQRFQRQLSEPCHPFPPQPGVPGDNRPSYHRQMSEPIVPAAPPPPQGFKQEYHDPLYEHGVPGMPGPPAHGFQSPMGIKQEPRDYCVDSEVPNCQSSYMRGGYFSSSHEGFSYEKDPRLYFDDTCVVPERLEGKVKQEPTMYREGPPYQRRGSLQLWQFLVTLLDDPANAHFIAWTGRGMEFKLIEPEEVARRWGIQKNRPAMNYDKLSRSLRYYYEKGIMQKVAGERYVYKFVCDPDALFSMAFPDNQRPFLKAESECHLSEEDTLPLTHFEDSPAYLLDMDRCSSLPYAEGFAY
Summary of the method: as §1

HSF1 = HSF1 (Homo sapiens, UniProt Q00613 1-529); conditions: protein: recombinant; tags: N-terminal GST; chain copies: 3; dsDNA, one strand shown
Sequence of HSF1 (Q00613 whole entry): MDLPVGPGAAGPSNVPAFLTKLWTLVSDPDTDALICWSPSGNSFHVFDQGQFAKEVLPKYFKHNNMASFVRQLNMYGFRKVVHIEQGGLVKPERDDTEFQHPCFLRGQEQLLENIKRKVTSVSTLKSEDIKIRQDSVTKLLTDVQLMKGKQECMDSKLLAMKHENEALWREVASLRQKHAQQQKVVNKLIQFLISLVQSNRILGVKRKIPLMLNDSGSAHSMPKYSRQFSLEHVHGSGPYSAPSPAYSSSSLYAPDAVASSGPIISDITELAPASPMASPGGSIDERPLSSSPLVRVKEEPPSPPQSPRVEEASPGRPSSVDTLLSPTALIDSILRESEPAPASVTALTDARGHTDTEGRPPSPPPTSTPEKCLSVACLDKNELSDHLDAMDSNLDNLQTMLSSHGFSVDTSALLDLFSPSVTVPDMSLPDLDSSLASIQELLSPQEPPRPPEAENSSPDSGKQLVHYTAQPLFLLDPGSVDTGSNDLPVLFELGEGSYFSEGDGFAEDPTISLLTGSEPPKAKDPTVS
Summary of the method: as §1

SPIC = target: T2, SPIC (Homo sapiens, UniProt Q8N5J4 1-248); conditions: protein: recombinant; tags: N-terminal GST; dsDNA, one strand shown
T2 sequence: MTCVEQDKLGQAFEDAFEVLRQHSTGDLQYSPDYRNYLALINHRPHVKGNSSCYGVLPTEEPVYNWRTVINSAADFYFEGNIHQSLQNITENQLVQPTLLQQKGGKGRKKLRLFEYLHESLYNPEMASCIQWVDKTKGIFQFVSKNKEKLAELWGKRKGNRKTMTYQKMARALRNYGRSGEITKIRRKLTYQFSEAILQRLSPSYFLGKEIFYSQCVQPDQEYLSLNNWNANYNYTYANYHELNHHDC
Summary of the method: as §1

ELF4 = ELF4 (Homo sapiens, UniProt Q99607 1-663); conditions: protein: recombinant; tags: N-terminal GST; dsDNA, one strand shown
Sequence of ELF4 (Q99607 whole entry): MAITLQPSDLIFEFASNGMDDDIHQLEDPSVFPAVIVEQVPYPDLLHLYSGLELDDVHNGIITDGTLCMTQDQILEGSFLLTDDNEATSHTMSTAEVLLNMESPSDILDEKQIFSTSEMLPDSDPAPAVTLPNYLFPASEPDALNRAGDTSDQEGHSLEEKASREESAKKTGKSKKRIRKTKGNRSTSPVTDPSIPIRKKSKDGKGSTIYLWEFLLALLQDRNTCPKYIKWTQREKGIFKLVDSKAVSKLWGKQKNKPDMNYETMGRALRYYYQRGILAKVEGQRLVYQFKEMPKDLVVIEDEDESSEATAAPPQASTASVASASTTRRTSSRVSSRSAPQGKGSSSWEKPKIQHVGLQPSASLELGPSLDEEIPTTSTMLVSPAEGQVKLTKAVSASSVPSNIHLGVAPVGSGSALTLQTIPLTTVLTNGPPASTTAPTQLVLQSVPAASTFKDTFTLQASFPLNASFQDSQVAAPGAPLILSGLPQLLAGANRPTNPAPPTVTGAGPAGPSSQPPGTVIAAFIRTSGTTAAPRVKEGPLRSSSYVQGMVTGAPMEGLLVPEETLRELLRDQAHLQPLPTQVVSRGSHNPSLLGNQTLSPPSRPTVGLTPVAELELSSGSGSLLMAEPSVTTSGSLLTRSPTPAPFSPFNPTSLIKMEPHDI
Summary of the method: as §1

ELK4 = target: T3, ELK4 (Homo sapiens, UniProt P28324-2 1-405); conditions: protein: recombinant; tags: N-terminal GST; dsDNA, one strand shown
T3 sequence: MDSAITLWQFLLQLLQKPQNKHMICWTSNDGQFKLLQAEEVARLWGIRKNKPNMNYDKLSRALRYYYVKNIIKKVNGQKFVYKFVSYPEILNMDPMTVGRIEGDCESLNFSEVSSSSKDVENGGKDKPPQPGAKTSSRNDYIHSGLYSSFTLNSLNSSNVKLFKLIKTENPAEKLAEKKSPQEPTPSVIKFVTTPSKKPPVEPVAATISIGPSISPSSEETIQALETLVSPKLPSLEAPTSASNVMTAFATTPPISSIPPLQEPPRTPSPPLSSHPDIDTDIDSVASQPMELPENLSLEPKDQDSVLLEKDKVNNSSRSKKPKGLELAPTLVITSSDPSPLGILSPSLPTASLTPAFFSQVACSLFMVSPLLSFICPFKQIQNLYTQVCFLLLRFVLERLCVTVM
Summary of the method: as §1

ETV2 = target: T4, ETV2 (Homo sapiens, UniProt O00321 1-342); conditions: protein: recombinant; tags: N-terminal GST; dsDNA, one strand shown
T4 sequence: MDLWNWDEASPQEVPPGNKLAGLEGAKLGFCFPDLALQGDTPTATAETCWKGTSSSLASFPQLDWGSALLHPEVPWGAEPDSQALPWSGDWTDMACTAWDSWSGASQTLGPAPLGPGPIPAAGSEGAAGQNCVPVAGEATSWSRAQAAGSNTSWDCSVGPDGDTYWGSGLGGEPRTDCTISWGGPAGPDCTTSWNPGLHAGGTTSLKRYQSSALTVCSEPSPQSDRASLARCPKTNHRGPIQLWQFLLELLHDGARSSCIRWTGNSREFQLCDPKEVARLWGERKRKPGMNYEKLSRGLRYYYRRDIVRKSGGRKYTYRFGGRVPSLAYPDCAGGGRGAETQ
Summary of the method: as §1

ELF3 = target: T5, ELF3 (Homo sapiens, UniProt P78545 1-371); conditions: protein: recombinant; tags: N-terminal GST; dsDNA, one strand shown
T5 sequence: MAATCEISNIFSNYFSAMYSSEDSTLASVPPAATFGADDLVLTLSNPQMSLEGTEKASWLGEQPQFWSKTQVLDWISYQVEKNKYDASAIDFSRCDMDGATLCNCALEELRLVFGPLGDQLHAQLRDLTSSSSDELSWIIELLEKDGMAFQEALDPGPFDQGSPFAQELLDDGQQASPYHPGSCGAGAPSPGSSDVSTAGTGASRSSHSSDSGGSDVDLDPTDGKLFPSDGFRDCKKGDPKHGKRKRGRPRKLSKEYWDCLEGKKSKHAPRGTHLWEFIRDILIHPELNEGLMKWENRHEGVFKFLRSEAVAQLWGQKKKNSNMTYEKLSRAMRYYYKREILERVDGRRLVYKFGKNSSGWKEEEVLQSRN
Summary of the method: as §1

CRX = CRX (Homo sapiens, UniProt O43186 1-299); conditions: protein: recombinant; tags: N-terminal GST; dsDNA, one strand shown
Sequence of CRX (O43186 whole entry): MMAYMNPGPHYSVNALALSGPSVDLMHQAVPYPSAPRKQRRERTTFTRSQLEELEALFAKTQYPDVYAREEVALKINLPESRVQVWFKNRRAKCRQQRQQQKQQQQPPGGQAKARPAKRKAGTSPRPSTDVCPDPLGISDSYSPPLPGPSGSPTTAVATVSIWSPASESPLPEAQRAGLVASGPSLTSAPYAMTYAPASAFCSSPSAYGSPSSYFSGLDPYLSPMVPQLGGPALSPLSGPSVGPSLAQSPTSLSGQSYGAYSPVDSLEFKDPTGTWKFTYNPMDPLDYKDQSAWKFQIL
Summary of the method: as §1

ETV1 = ETV1 (Homo sapiens, UniProt P50549 1-477); conditions: protein: recombinant; tags: N-terminal GST; dsDNA, one strand shown
Sequence of ETV1 (P50549 whole entry): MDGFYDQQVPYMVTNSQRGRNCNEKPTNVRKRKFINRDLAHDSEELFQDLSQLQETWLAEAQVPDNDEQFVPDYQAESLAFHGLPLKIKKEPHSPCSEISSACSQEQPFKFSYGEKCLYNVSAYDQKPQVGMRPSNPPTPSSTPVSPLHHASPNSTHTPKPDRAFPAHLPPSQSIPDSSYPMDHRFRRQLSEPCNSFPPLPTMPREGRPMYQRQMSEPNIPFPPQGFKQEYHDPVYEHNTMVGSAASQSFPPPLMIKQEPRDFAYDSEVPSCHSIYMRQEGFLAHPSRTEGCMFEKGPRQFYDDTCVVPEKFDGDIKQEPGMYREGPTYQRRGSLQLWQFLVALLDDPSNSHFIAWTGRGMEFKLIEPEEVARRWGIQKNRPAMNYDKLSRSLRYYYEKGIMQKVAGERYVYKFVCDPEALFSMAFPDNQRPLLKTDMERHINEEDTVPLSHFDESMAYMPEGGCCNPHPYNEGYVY
Summary of the method: as §1

## TCAAAA
FEV
  binding signal: 1.13 fold enrichment (6-mer frequency, TF over GST control)
ETV5
  binding signal: 1.17 fold enrichment (6-mer frequency, TF over GST control)
HSF1
  binding signal: 1.19 fold enrichment (6-mer frequency, TF over GST control)
SPIC
  binding signal: 1.24 fold enrichment (6-mer frequency, TF over GST control)
ELF4
  binding signal: 1.22 fold enrichment (6-mer frequency, TF over GST control)
ELK4
  binding signal: 1.25 fold enrichment (6-mer frequency, TF over GST control)
ETV2
  binding signal: 1.23 fold enrichment (6-mer frequency, TF over GST control)
ELF3
  binding signal: 1.39 fold enrichment (6-mer frequency, TF over GST control)
CRX
  binding signal: 1.28 fold enrichment (6-mer frequency, TF over GST control)
ETV1
  binding signal: 1.23 fold enrichment (6-mer frequency, TF over GST control)

## ATACAT
FEV
  binding signal: 1.29 fold enrichment (6-mer frequency, TF over GST control)
ETV5
  binding signal: 1.23 fold enrichment (6-mer frequency, TF over GST control)
HSF1
  binding signal: 1.01 fold enrichment (6-mer frequency, TF over GST control)
SPIC
  binding signal: 1.15 fold enrichment (6-mer frequency, TF over GST control)
ELF4
  binding signal: 1.33 fold enrichment (6-mer frequency, TF over GST control)
ELK4
  binding signal: 1.31 fold enrichment (6-mer frequency, TF over GST control)
ETV2
  binding signal: 1.33 fold enrichment (6-mer frequency, TF over GST control)
ELF3
  binding signal: 1.15 fold enrichment (6-mer frequency, TF over GST control)
CRX
  binding signal: 1.06 fold enrichment (6-mer frequency, TF over GST control)
ETV1
  binding signal: 1.33 fold enrichment (6-mer frequency, TF over GST control)

## AATTGA
FEV
  binding signal: 1.11 fold enrichment (6-mer frequency, TF over GST control)
ETV5
  binding signal: 1.22 fold enrichment (6-mer frequency, TF over GST control)
HSF1
  binding signal: 1.05 fold enrichment (6-mer frequency, TF over GST control)
SPIC
  binding signal: 1.1 fold enrichment (6-mer frequency, TF over GST control)
ELF4
  binding signal: 1.18 fold enrichment (6-mer frequency, TF over GST control)
ELK4
  binding signal: 1.18 fold enrichment (6-mer frequency, TF over GST control)
ETV2
  binding signal: 1.18 fold enrichment (6-mer frequency, TF over GST control)
ELF3
  binding signal: 1.3 fold enrichment (6-mer frequency, TF over GST control)
CRX
  binding signal: 1.1 fold enrichment (6-mer frequency, TF over GST control)
ETV1
  binding signal: 1.21 fold enrichment (6-mer frequency, TF over GST control)

## ACTTAT
FEV
  binding signal: 1.34 fold enrichment (6-mer frequency, TF over GST control)
ETV5
  binding signal: 1.32 fold enrichment (6-mer frequency, TF over GST control)
HSF1
  binding signal: 1.73 fold enrichment (6-mer frequency, TF over GST control)
SPIC
  binding signal: 1.5 fold enrichment (6-mer frequency, TF over GST control)
ELF4
  binding signal: 1.35 fold enrichment (6-mer frequency, TF over GST control)
ELK4
  binding signal: 1.53 fold enrichment (6-mer frequency, TF over GST control)
ETV2
  binding signal: 1.35 fold enrichment (6-mer frequency, TF over GST control)
ELF3
  binding signal: 1.27 fold enrichment (6-mer frequency, TF over GST control)
CRX
  binding signal: 2.2 fold enrichment (6-mer frequency, TF over GST control)
ETV1
  binding signal: 1.42 fold enrichment (6-mer frequency, TF over GST control)

## GTAAAC
FEV
  binding signal: 1.17 fold enrichment (6-mer frequency, TF over GST control)
ETV5
  binding signal: 1.18 fold enrichment (6-mer frequency, TF over GST control)
HSF1
  binding signal: 1.03 fold enrichment (6-mer frequency, TF over GST control)
SPIC
  binding signal: 1.23 fold enrichment (6-mer frequency, TF over GST control)
ELF4
  binding signal: 1.23 fold enrichment (6-mer frequency, TF over GST control)
ELK4
  binding signal: 1.27 fold enrichment (6-mer frequency, TF over GST control)
ETV2
  binding signal: 1.15 fold enrichment (6-mer frequency, TF over GST control)
ELF3
  binding signal: 1.38 fold enrichment (6-mer frequency, TF over GST control)
CRX
  binding signal: 1.07 fold enrichment (6-mer frequency, TF over GST control)
ETV1
  binding signal: 1.22 fold enrichment (6-mer frequency, TF over GST control)

## CCTCTA
FEV
  binding signal: 1.4 fold enrichment (6-mer frequency, TF over GST control)
ETV5
  binding signal: 1.27 fold enrichment (6-mer frequency, TF over GST control)
HSF1
  binding signal: 1.38 fold enrichment (6-mer frequency, TF over GST control)
SPIC
  binding signal: 1.37 fold enrichment (6-mer frequency, TF over GST control)
ELF4
  binding signal: 1.35 fold enrichment (6-mer frequency, TF over GST control)
ELK4
  binding signal: 1.24 fold enrichment (6-mer frequency, TF over GST control)
ETV2
  binding signal: 1.37 fold enrichment (6-mer frequency, TF over GST control)
ELF3
  binding signal: 1.43 fold enrichment (6-mer frequency, TF over GST control)
CRX
  binding signal: 1.45 fold enrichment (6-mer frequency, TF over GST control)
ETV1
  binding signal: 1.28 fold enrichment (6-mer frequency, TF over GST control)

## GTTCCT
FEV
  binding signal: 1.75 fold enrichment (6-mer frequency, TF over GST control)
ETV5
  binding signal: 1.91 fold enrichment (6-mer frequency, TF over GST control)
HSF1
  binding signal: 1.43 fold enrichment (6-mer frequency, TF over GST control)
SPIC
  binding signal: 1.96 fold enrichment (6-mer frequency, TF over GST control)
ELF4
  binding signal: 1.6 fold enrichment (6-mer frequency, TF over GST control)
ELK4
  binding signal: 1.48 fold enrichment (6-mer frequency, TF over GST control)
ETV2
  binding signal: 1.65 fold enrichment (6-mer frequency, TF over GST control)
ELF3
  binding signal: 1.6 fold enrichment (6-mer frequency, TF over GST control)
CRX
  binding signal: 1.07 fold enrichment (6-mer frequency, TF over GST control)
ETV1
  binding signal: 1.79 fold enrichment (6-mer frequency, TF over GST control)
